For 4 molecules, outcome and AC50 results are on record in PubChem BioAssay (EPA / NIEHS).

Each structure is given as a SMILES string. Active and inactive are the calls of the source. Rule for the calls: active = hit-call score of the fitted dose curve at least 0.9, where 1 is the maximum; inactive = score below 0.9.

Experiment [1] can be described thus: ATG_GRE_CIS: Attagene CIS-FACTORIAL HepG2 Assay for human Glucocorticoid Response Elements (GRE) (AID 2282947). As to conditions: HepG2 GRE cis-reporter, Attagene multiplex mRNA; actives raise or lower the signal. The method in brief:
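Reporter transcripts read by RT-PCR with capillary electrophoresis fluorescence after a 24 h chemical exposure of HepG2 cells transiently transfected with multiple cis-element reporter units. Gain or loss fitted against DMSO.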

Experiment [2] is described as follows: ATG_ISRE_CIS: Attagene CIS-FACTORIAL HepG2 Assay for human Interferon Regulatory Factor 1 (IRF1) binding to an Interferon-Stimulated Response Element (ISRE) (AID 2282948). As to conditions: HepG2 ISRE cis-reporter (Attagene), mRNA transcription readout; actives raise or lower the signal. The method in brief: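 Read-out: fluorescent RT-PCR products resolved by capillary electrophoresis, reporting endogenous transcription factor activity via ISRE-driven reporter mRNA in transfected HepG2 cells dosed for 24 h; gain or loss fitted relative to DMSO.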

Experiment [3] is described as follows: ATG_M_32_CIS: Attagene CIS-FACTORIAL HepG2 Assay for M32 Transcription Factor (Internal Marker) (AID 2282949).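 Note: background control marker of the multiplexed CIS panel rather than a real target.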 The following applies: HepG2 Attagene cis-factorial M32 reporter, mRNA; actives raise or lower the signal. The procedure, abridged:
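HepG2 transfectants (cis-regulated reporter transcription units) dosed 24 h. Reporter mRNA by RT-PCR plus CE, analysed as gain or loss relative to DMSO.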

Experiment [4] can be described thus: ATG_M_06_CIS: Attagene CIS-FACTORIAL HepG2 Assay for M06 Transcription Factor (Internal Marker) (AID 2282950). As to conditions: HepG2 Attagene CIS-FACTORIAL M06 internal marker reporter; actives raise or lower the signal. The procedure, abridged:
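Fluorescence-labelled RT-PCR products from cis-promoter reporter units, cut with HpaI and resolved by capillary electrophoresis, give the signal. Cells are human HepG2, dosed for 24 h. Serves as background control, fitted relative to DMSO.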

Experiment [5] concerns the target Hypoxia-inducible factor 1-alpha (Homo sapiens) (UniProt Q16665). As to the kind of experiment: ATG_HIF1a_CIS: Attagene CIS-FACTORIAL HepG2 Assay for human Hypoxia Inducible Factor 1 (HIF1A) (AID 2282951). The following applies: HepG2 Attagene cis-factorial HIF1a reporter transcription; actives raise or lower the signal. The method in brief:
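HepG2, transient cis-reporter library, 24 h dosing. RNA → RT (oligo dT) → PCR → 6-FAM primer extension → HpaI → CE. Bidirectional curve fit vs DMSO.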

Experiment [6] concerns the target Hepatocyte nuclear factor 6 (Homo sapiens) (UniProt Q9UBC0). As to the kind of experiment: ATG_HNF6_CIS: Attagene CIS-FACTORIAL HepG2 Assay for human Hepatocyte Nuclear Factor 6 (HNF6) (AID 2282952). As to conditions: HepG2 Attagene cis-factorial HNF6 reporter transcription; actives raise or lower the signal. The procedure, abridged:
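Endogenous transcription factor activity in human HepG2 liver cells was captured through cis-regulated reporter constructs. After 24 h treatment, reporter mRNA was measured by RT-PCR with capillary electrophoresis, and activity was fitted in both directions relative to DMSO.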

The target of experiment [7] is Heat shock factor protein 1 (Homo sapiens) (UniProt Q00613). As to the kind of experiment: ATG_HSE_CIS: Attagene CIS-FACTORIAL HepG2 Assay for human Heat Shock Transcription Factor 1 (HSE) (AID 2282953). As to conditions: HepG2 HSE cis-reporter, Attagene RNA transcription; actives raise or lower the signal. The procedure, abridged: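 After a 24 h incubation with test chemical, transfected HepG2 cells were harvested for RNA; reporter transcripts were measured by RT-PCR and capillary electrophoresis. Values reflect gain or loss of signal relative to DMSO.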

A short description of experiment [8]: ATG_MRE_CIS: Attagene CIS-FACTORIAL HepG2 Assay for human Metal Responsive Element (MRE) (AID 2282954). The following applies: HepG2 MRE cis-reporter transcription, Attagene multiplex; actives raise or lower the signal. The procedure, abridged:
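Endogenous MRE-dependent transcription read as reporter mRNA in transiently transfected human HepG2 cells at 24 h. RNA reverse-transcribed, PCR-amplified, labelled and resolved by capillary electrophoresis; gain or loss relative to DMSO.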

Experiment [9] in a line: ATG_PBREM_CIS: Attagene CIS-FACTORIAL HepG2 Assay for human Phenobarbital-responsive Enhancer Module (PBREM) (AID 2282955). As to conditions: HepG2 PBREM cis-reporter, Attagene multiplexed transcription; actives raise or lower the signal. The method in brief: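 HepG2, transient MRTU transfection, 24 h dosing; RNA → oligo(dT) RT → PCR → 6-FAM extension → HpaI → CE. Bidirectional fit vs DMSO.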

The target in experiment [10] is Paired box protein Pax-6 (Homo sapiens) (UniProt P26367). As to the kind of experiment: ATG_Pax6_CIS: Attagene CIS-FACTORIAL HepG2 Assay for human Paired Box 6 (PAX6) (AID 2282956). The following applies: HepG2 CIS-FACTORIAL PAX6 reporter transcription, RNA readout; actives raise or lower the signal. The method in brief: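 Readout: reporter transcript fluorescence after RT-PCR and capillary electrophoresis. Cells: HepG2, transiently transfected with cis-regulated MRTUs. Exposure 24 h. Gain or loss of signal fitted bidirectionally relative to DMSO.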

Experiment [11] can be described thus: ATG_PXRE_CIS: Attagene CIS-FACTORIAL HepG2 Assay for human Pregnane X Receptor Element (PXRE) (AID 2282957). The following applies: HepG2 Attagene CIS-FACTORIAL PXRE reporter, mRNA; actives raise or lower the signal. The procedure, abridged: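 Endogenous transcription factor activity in HepG2 was gauged through induction of reporter mRNA driven by a cis-regulating promoter element, sampled 24 h post-treatment. Activity was fitted in both directions against DMSO negative control.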

Experiment [12] in a line: ATG_RORE_CIS: Attagene CIS-FACTORIAL HepG2 Assay for human RAR-related Orphan Receptor Element (RORE) (AID 2282959). As to conditions: HepG2 Attagene cis-factorial RORE reporter, mRNA; actives raise or lower the signal. The procedure, abridged:
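Multiplexed reporter assay measuring mRNA induction from a cis promoter element in transiently transfected HepG2 cells after 24 h treatment. Detection via RT-PCR and capillary electrophoresis fluorescence; DMSO serves as baseline.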

Experiment [13] addresses Transcription factor Sp1 (Homo sapiens) (UniProt P08047). As to the kind of experiment: ATG_Sp1_CIS: Attagene CIS-FACTORIAL HepG2 Assay for human Specificity Protein 1 (Sp1) (AID 2282961). As to conditions: HepG2 Sp1 cis-reporter transcription, actives raise or lower the signal. The method in brief:
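Measures mRNA induction of an Sp1-linked reporter in HepG2 cells 24 h post-dosing. Multiplexed reporters read by RT-PCR and capillary electrophoresis; DMSO serves as negative control and baseline.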

The nature of experiment [14]: ATG_SREBP_CIS: Attagene CIS-FACTORIAL HepG2 Assay for human Sterol Regulatory Element Binding (SREBP) (AID 2282962). As to conditions: HepG2 Attagene cis-factorial SREBP reporter, mRNA; actives raise or lower the signal. The method in brief:
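Readout: fluorescent reporter-transcript peaks resolved by capillary electrophoresis after RT-PCR. Cells were human HepG2 carrying transfected cis-promoter reporter constructs, dosed for 24 h. Gain or loss of signal was fitted against DMSO controls.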

Experiment [15] addresses Signal transducer and activator of transcription 3 (Homo sapiens) (UniProt P40763). As to the kind of experiment: ATG_STAT3_CIS: Attagene CIS-FACTORIAL HepG2 Assay for human Signal Transducer and Activator of Transcription 3 (STAT3) (AID 2282963). As to conditions: HepG2, Attagene cis-factorial STAT3 reporter transcription; actives raise or lower the signal. The method in brief:
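Readout is reporter transcript quantified by RT-PCR and capillary electrophoresis, with 6-FAM primer extension and HpaI digestion. Total RNA is taken 24 h after dosing transiently transfected HepG2 carrying cis-regulated reporter units. Bidirectional fit against DMSO.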

Experiment [16] can be described thus: ATG_TA_CIS: Attagene CIS-FACTORIAL HepG2 Assay for human TA Basal Promoter (AID 2282964). The following applies: HepG2 Attagene CIS-factorial TA basal promoter reporter; actives raise or lower the signal. The method in brief:
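Multiplexed mRNA reporter assay, HepG2, 24 h. Reporter cDNA amplified, 6-FAM primer-extended, HpaI-cut, CE-sized; DMSO = negative control and baseline.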

The nature of experiment [17]: ATG_TCF_b_cat_CIS: Attagene CIS-FACTORIAL HepG2 Assay for human T-Cell-Factor with beta-catenin (TCF/b-cat) (AID 2282965). As to conditions: HepG2 TCF/beta-catenin cis-reporter transcription, actives raise or lower the signal. The procedure, abridged:
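Endogenous transcription factor activity is captured through cis-promoter reporter constructs transiently introduced into human HepG2 liver cells. Induced reporter mRNA is measured after 24 h and fitted bidirectionally relative to DMSO.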

Experiment [18] is described as follows: ATG_PPRE_CIS: Attagene CIS-FACTORIAL HepG2 Assay for human Peroxisome Proliferator-activated Response Element (PPRE) (AID 2282958). The following applies: HepG2 PPRE cis-element reporter, Attagene transcription factor profiling; actives raise or lower the signal. The method in brief: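 Transcript-level reporter induction in transfected HepG2 cells after 24 h chemical exposure, quantified by fluorescence from RT-PCR products separated by capillary electrophoresis.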

Experiment [19] can be described thus: ATG_Sox_CIS: Attagene CIS-FACTORIAL HepG2 Assay for human SRY-box transcription factor (SOX) (AID 2282960). As to conditions: HepG2 Attagene cis-factorial SOX reporter, mRNA; actives raise or lower the signal. The method in brief: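 Cells were transfected with reporter constructs under cis-regulatory promoters, then exposed to chemicals for 24 h. Reporter transcripts were quantified by fluorescence after RT-PCR and capillary electrophoresis; activity was fitted in both directions against DMSO.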

Experiment [20] concerns the target Bile acid receptor (Homo sapiens) (UniProt Q96RI1). As to the kind of experiment: ATG_IR1_CIS: Attagene CIS-FACTORIAL HepG2 Assay for human Nuclear Receptor Subfamily 1 Group H Member 4 (NR1H4), IR1 submotif (AID 2282946). The following applies: IR1 reporter transcription, actives raise or lower the signal. The method in brief:
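HepG2 cells transiently transfected with multiplexed cis-element reporter units read endogenous transcription factor activity. After 24 h compound exposure, reporter mRNA was quantified by RT-PCR, fluorescent labelling, HpaI digestion and capillary electrophoresis; bidirectional fitting versus DMSO baseline.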

Sequence of Hypoxia-inducible factor 1-alpha (Homo sapiens) (Q16665 whole entry, looked up): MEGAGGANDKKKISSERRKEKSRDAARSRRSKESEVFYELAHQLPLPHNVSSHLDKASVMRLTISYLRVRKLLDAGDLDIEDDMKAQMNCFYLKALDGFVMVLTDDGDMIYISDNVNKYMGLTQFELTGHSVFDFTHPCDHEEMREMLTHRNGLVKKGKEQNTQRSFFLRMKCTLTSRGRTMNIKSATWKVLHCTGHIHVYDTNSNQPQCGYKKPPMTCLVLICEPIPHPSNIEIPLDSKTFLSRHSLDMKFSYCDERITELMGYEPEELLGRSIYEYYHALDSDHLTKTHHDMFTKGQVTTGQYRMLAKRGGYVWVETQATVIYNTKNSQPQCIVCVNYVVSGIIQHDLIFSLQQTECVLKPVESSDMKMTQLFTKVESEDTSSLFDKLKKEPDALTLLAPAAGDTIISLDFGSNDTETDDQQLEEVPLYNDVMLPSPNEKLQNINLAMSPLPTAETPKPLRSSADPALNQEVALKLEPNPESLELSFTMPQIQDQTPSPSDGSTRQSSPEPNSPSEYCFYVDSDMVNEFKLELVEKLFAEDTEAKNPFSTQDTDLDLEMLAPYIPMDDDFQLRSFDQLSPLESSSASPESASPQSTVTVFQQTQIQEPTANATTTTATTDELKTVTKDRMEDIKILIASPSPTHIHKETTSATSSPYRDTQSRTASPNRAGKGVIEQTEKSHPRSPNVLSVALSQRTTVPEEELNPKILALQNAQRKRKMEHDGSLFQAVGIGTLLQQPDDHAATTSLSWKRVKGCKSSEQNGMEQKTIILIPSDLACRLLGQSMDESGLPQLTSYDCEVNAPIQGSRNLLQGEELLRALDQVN
Sequence of Transcription factor Sp1 (Homo sapiens) (P08047 whole entry, looked up): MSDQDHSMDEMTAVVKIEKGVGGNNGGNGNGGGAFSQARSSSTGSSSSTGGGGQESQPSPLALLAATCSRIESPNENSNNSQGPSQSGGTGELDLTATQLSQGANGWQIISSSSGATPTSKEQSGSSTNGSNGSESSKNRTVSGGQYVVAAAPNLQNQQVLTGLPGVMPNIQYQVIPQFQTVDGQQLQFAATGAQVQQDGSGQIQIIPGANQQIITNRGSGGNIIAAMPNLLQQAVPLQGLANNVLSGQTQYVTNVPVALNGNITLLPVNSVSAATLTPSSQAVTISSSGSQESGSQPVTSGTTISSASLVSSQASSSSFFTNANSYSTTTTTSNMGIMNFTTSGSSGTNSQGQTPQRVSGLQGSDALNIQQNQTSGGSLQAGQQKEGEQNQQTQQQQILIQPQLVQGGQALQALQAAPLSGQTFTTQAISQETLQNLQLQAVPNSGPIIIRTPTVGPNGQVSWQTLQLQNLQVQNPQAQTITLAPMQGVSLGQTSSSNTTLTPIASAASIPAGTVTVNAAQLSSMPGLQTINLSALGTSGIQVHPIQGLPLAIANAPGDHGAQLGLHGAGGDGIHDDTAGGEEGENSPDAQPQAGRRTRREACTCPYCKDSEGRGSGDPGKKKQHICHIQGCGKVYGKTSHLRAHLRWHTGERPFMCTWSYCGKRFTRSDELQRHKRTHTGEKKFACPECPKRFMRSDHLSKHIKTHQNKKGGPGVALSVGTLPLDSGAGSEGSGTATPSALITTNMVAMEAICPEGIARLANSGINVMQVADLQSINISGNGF
Sequence of Signal transducer and activator of transcription 3 (Homo sapiens) (P40763 whole entry, looked up): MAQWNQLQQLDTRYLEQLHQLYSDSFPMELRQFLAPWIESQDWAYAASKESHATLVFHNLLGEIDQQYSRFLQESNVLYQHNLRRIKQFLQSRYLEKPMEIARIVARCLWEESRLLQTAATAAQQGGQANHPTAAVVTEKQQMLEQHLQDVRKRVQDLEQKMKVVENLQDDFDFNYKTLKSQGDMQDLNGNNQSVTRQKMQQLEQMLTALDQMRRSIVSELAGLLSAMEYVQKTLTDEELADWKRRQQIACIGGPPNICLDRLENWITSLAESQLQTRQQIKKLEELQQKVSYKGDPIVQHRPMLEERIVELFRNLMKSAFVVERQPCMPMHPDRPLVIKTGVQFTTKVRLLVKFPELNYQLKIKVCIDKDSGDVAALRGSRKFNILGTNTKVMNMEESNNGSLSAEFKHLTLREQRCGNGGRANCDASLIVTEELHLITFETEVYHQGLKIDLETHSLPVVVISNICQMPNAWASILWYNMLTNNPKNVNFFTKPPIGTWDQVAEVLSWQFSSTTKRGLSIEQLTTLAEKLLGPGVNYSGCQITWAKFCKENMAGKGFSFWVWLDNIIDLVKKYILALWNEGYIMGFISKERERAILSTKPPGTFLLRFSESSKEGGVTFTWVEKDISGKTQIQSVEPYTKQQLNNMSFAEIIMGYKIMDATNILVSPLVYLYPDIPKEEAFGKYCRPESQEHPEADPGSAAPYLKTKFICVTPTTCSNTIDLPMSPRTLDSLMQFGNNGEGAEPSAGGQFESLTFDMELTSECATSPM
Sequence of Paired box protein Pax-6 (Homo sapiens) (P26367 whole entry, looked up): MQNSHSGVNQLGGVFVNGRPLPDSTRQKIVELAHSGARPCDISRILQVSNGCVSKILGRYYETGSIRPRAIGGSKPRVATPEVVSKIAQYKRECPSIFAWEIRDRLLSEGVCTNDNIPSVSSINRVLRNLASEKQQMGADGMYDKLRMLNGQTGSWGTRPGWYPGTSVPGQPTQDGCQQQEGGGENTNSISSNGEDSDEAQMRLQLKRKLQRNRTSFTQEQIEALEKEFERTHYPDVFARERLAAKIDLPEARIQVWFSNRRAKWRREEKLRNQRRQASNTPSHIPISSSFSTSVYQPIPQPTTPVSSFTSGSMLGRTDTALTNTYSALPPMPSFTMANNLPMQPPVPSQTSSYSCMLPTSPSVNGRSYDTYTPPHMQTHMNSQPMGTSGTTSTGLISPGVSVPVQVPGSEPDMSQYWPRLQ
Sequence of Hepatocyte nuclear factor 6 (Homo sapiens) (Q9UBC0 whole entry, looked up): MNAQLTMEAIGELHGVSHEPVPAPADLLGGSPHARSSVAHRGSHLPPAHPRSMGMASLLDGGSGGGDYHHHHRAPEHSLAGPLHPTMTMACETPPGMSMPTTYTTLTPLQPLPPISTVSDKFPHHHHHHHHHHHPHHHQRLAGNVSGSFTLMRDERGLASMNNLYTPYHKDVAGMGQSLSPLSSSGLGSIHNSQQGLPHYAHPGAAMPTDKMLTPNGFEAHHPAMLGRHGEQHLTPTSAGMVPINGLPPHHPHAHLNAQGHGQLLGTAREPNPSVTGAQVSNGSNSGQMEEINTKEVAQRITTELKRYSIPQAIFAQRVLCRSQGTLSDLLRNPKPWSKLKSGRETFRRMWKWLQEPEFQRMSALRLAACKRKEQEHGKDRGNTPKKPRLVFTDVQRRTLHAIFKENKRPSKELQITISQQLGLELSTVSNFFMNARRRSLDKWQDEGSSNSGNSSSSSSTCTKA
Sequence of Heat shock factor protein 1 (Homo sapiens) (Q00613 whole entry, looked up): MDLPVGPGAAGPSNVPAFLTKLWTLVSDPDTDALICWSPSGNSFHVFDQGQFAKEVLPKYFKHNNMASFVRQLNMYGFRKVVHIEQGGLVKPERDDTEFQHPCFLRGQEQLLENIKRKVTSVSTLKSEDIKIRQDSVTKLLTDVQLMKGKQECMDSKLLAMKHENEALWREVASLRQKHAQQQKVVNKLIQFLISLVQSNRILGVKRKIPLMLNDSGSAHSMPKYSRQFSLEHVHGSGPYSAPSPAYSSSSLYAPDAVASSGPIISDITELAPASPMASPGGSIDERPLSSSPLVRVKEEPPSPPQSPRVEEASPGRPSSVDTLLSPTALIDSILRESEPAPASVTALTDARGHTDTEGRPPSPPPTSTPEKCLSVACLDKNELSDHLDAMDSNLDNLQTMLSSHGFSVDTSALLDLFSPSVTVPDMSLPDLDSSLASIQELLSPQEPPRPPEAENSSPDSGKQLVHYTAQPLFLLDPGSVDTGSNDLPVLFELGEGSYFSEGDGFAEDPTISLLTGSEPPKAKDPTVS
Sequence of Bile acid receptor (Homo sapiens) (Q96RI1 whole entry, looked up): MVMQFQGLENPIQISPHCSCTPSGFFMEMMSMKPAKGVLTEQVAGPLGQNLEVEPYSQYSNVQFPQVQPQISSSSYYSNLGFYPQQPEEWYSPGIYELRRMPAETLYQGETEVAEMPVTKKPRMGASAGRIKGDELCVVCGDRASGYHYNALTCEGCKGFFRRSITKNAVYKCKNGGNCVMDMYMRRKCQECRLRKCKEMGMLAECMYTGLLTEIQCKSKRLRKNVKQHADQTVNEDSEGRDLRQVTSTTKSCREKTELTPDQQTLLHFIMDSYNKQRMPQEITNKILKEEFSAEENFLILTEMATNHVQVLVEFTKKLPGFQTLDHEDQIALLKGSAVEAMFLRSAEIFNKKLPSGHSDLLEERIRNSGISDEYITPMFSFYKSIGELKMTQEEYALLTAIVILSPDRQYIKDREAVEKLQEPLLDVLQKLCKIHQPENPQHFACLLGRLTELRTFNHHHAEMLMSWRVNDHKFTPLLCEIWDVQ

Turning to `C=C(C)C(=O)OCCOCCOCCOC(=O)C(=C)C`, the molecule was called inactive in [1], in experiment [2], in [3], in experiment [4], in experiment [5] and in experiment [6]. Also, the call in experiment [7], in experiment [8], in experiment [9], in experiment [10], in experiment [12] and in experiment [13] was inactive. The outcome in [14], in experiment [15], in experiment [16] and in experiment [17] was inactive. In addition, in experiment [11], the AC50 was 54.8 µM (active).
On to `O=C1OC[C@H](Cc2cccc(O)c2)[C@H]1Cc1cccc(O)c1`, for which the molecule was called inactive in [1], in experiment [2], in experiment [3], in experiment [4], in experiment [5] and in experiment [6]. Further, the result in [7], in [8], in [10], in experiment [18], in experiment [12] and in experiment [19] was inactive. For the same molecule, the call in experiment [13], in experiment [14], in [15], in experiment [16] and in [17] was inactive. In addition, the AC50 was 33.5 µM (active) in experiment [9] and 5.12 µM (active) in [11].
Consider `CC(C)CCOC(=O)c1ccccc1`, for which the outcome in experiment [20], in experiment [3], in [4], in [5], in experiment [6] and in experiment [7] was inactive. Also, the call in [8], in experiment [9], in [10], in [11], in experiment [18] and in experiment [12] was inactive. Besides, the result in experiment [13], in experiment [14], in experiment [15], in experiment [16] and in [17] was inactive.
Take `C=C[Si]1(C)O[Si](C)(C=C)O[Si](C)(C=C)O[Si](C)(C=C)O1` (stereo unspecified): the outcome in experiment [1], in experiment [2], in [3], in [4], in [5] and in [6] was inactive. In addition, the molecule was classed as inactive in experiment [7], in [8], in [9], in [18], in [12] and in experiment [19]. For the same molecule, the call in [13], in experiment [14], in [15], in [16] and in [17] was inactive. The AC50 in [11] is 2.51 µM (active).

Broadly, the AC50 is the concentration at which the activity in the assay is half-maximal.
